Test results taken from PMC8668186, “Molecular architecture of the human tRNA ligase complex” (eLife, 2021).

Legend:
DDX1 = DDX1 (UniProt Q92499); test: cross-linking mass spectrometry; conditions: DSS, purified complex
RTCB = RTCB (UniProt Q9Y3I0); test: cross-linking mass spectrometry; conditions: DSS, purified complex
RTCB, sequence (Q9Y3I0 whole entry): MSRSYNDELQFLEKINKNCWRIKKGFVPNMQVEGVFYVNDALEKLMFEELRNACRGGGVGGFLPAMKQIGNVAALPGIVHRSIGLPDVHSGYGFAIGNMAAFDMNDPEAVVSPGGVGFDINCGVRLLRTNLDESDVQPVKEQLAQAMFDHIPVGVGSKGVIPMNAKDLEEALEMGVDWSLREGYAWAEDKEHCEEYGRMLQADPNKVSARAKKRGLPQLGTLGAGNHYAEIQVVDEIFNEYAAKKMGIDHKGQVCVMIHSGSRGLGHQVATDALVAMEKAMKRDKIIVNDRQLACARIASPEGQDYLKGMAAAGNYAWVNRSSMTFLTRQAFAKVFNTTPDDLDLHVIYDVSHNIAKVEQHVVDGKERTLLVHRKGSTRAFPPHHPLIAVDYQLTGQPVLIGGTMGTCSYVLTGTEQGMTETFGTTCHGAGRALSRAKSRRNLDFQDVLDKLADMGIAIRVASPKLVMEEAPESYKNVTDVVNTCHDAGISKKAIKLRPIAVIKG

FAM98B, sequence (Q52LJ0 whole entry): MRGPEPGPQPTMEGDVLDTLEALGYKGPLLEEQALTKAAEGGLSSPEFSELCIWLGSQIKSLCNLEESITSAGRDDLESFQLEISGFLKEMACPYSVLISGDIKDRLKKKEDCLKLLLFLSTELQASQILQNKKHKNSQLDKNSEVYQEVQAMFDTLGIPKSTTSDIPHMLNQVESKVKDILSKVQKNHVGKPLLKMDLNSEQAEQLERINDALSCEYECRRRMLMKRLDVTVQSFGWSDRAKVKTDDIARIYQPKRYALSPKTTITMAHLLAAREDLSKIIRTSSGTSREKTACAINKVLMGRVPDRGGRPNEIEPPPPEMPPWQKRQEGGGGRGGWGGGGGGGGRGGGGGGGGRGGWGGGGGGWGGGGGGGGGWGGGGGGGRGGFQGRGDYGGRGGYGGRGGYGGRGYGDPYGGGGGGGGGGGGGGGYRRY
DDX1, sequence (Q92499 whole entry): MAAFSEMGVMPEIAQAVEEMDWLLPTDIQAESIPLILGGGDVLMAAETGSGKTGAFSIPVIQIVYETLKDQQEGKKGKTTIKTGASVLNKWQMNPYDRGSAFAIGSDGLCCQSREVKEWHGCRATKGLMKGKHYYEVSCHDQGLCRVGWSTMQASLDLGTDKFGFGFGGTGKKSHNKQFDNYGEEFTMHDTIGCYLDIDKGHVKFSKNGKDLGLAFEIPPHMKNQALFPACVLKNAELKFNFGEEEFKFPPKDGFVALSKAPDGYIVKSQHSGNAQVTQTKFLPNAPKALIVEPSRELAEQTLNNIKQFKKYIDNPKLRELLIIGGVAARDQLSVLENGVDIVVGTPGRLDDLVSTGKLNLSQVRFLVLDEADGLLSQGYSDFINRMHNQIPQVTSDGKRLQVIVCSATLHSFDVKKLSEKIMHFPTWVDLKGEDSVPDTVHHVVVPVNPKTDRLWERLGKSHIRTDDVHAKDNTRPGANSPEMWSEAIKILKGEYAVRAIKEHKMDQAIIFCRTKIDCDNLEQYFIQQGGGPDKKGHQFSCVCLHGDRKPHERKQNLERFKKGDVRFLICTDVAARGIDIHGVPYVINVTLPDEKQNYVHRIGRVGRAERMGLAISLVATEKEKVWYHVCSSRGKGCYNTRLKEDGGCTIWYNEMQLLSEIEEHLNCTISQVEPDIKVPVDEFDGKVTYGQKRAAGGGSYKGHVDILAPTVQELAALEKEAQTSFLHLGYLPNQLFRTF

## FAM98B, Q52LJ0
DDX1
  cross-linked residues: K245 - K693
RTCB
  cross-linked residues: K280 - K245
